Test results published in PubChem BioAssay AID1376 (SRMLSC, 2008).
Out of some 220,000 compounds screened, about 530 (0.24%) were called active. For the sample, actives were picked, then their nearest neighbours and some compounds at random. Potency and affinity values are given separately. Values without a mark were called inactive. No stated cut-off is given here; in the data, active means inhibition above about 13%; inconclusive means no clear call, values can overlap the other calls; inactive means below that.

biological target: Bifunctional protein GlmU (Mycobacterium tuberculosis (strain ATCC 25618 / H37Rv)) (UniProt P9WMN3); test: inhibition of mycobacterial GlmU enzyme – biochemical, glucosamine-1-phosphate acetyltransferase (AID 1376);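 further: 0% = complete reaction with vehicle and 100% = reaction without substrate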; conditions: M. tuberculosis GlmU acetyltransferase enzyme assay; stronger effect = higher value;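 tested at 30 µM in the primary screen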
Sequence (P9WMN3 whole entry, looked up): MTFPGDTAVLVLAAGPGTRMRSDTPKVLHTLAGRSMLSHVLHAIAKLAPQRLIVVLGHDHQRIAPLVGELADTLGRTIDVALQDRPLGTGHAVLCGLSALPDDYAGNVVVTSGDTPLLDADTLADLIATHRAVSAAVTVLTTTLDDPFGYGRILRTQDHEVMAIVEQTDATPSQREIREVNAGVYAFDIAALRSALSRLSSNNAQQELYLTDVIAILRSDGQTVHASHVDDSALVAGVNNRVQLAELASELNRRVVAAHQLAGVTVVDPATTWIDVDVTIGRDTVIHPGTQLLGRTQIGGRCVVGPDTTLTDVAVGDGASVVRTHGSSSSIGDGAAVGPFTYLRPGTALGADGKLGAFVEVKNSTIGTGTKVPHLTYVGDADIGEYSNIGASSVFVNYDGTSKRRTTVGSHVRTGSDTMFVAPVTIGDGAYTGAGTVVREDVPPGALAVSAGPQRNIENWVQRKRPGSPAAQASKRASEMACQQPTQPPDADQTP

Row | Compound | inhibition
1 | COc1ccc(N(CC2CO2)S(=O)(=O)c2ccccc2)cc1 (stereo not given) | 3.63%
2 | Nc1nc(CN2CCN(C(c3ccccc3)c3ccccc3)CC2)nc(Nc2ccccc2)n1 | -2.82%
3 | CCc1ccc(C(=O)N/N=C/c2cccc3ccccc23)nc1 | -1.08%
4 | C/C(=N\NC(=O)c1ccccc1)c1ccccc1Br | 3.08%
5 | Cc1cc(NC(=O)CCCn2nc([N+](=O)[O-])cc2C)no1 | 0.02%
6 | COc1ccc(OC)c(NC(=O)COC(=O)c2ccc(S(=O)(=O)N3CCOCC3)cc2)c1 | 14.5% (active)
7 | O=C(c1ccccc1F)N1CCN(c2ccc([N+](=O)[O-])c(NCc3cccnc3)c2)CC1 | 4.22%
8 | Cc1ccc(C2=CSC3=NS(=O)(=O)CCN23)cc1C | -2.13%
9 | C=CCOc1ccc(C2C(C(=O)c3cccs3)=C(O)C(=O)N2c2nnc(C)s2)cc1 (stereo not given) | 15% (active)
10 | Cc1c(Br)c(O)c(Br)c2sc(=O)oc12 | 14.6% (active)
11 | CCN(CC)c1ccc(C=C2C(=O)OC3(CCCC3)OC2=O)cc1 | -0.14%
12 | O=c1[nH]nc(SCc2nnc(-c3cccc(Cl)c3)o2)n1C1CCCCC1 | 1.07%
13 | Cc1ccc(C)c(Cn2nnc3c(=O)[nH]c(C(=O)NCC4CCCO4)nc32)c1 (stereo not given) | 0.99%
14 | CCS(=O)(=O)N1Cc2ccccc2CC1C(=O)Nc1nc(C)cs1 (stereo not given) | -3.38%
15 | O=C(CCC1CCCCC1)Nc1c2c(nn1-c1ccc(F)cc1)CS(=O)C2 (stereo not given) | -0.99%
16 | CC(NCC(O)COCc1ccc(Cl)cc1)c1ccccc1 (stereo not given) | -4.31%
17 | N#C/C(=C\c1ccc([N+](=O)[O-])cc1)c1ccccn1 | 3.91%
18 | CC(C)COc1ccc(C2NC(=O)NC2=O)cc1 (stereo not given) | -0.34%
19 | COc1cc(NC(=O)CCCSc2nc(-c3ccco3)cc(C(F)(F)F)n2)cc(OC)c1OC | -3.07%
20 | C/C(=N\NC(=O)c1cccc(C)c1)c1cccc(NC(=O)c2ccco2)c1 | 21.3% (active)
21 | CC(=O)NCc1c(Cl)cccc1-n1cccc1 | -2.69%
22 | Cc1[nH]n(-c2ccccc2)c(=O)c1CCO | -5.63%
23 | O=C(O)C1CCCCC1C(=O)Nc1ccccc1Cl (stereo not given) | -0.88%
24 | CCC(C)N(CCNC(=O)CC1Oc2ccc(C)cc2NC1=O)C1CCCCC1 (stereo not given) | 4.05%

Row | Compound | inhibition
25 | Cc1c(C(=O)O)sc2nc(CSc3nnc(-c4ccc(F)cc4)n3C)[nH]c(=O)c12 | -3.36%
26 | Cc1ccccc1NC(=O)CN1C(=O)S/C(=C\c2ccc(-c3cc(C(=O)O)ccc3C)o2)C1=O | 19.2%
27 | CCn1cc(/C=C2/SC(=S)NC2=O)c(C)n1 | 13.2% (active)
28 | CCCCn1c(SCC(=O)NCc2ccccc2)nc2ccc(N3CCOCC3)cc2c1=O | 14.2% (active)
29 | Cc1cc(C(=O)O)ccc1-c1ccc(/C=C2\NC(=O)N(Cc3ccccc3Cl)C2=O)o1 | 5.89%
30 | O=C(O)C1Nc2c(O)cc(Cl)c([N+](=O)[O-])c2C2C=CCC12 (stereo not given) | 65% (active)
31 | NC(=O)[C@H]1CC2(CC(c3cccc(NC(=O)CC(c4ccccc4)c4ccccc4)c3)=NO2)CN1C(=O)CC(c1ccccc1)c1ccccc1 (stereo not given in full) | 2.76%
32 | COc1cccc2c1OC1(C)CC2NC(=O)N1 (stereo not given) | 7.2%
33 | COc1cc(N=c2ssnc2Cl)cc(OC)c1OC | 14.1% (active)
34 | O=C(/C=C/c1ccc(O)c(O)c1)OCCc1ccccc1 | -2.12%
35 | Nc1c(C(=O)N2CCCCC2)sc(=S)n1-c1ccccc1 | -0.25%
36 | O=C(O)C1CCCCC1C(=O)Nc1ccccc1F (stereo not given) | 13.6% (active)
37 | CN/N=C(\Cc1nc2ccccc2[nH]1)c1ccc([N+](=O)[O-])cc1 | 2.32%
38 | Cc1ccccc1NC(=O)C(C)n1c2ccccc2c2nc(=O)cc(C)n21 (stereo not given) | -3.29%
39 | O=C(CSc1nnnn1-c1ccc(O)cc1)c1cc2ccccc2o1 | -1.55%
40 | O=C(NC(=S)Nc1cc(S(=O)(=O)N2CCOCC2)ccc1N1CCOCC1)c1ccco1 | 1.22%
41 | CCNc1cc(Nc2c(C)n(C)n(-c3ccccc3)c2=O)c([N+](=O)[O-])c2nonc12 | 2.95%
42 | Cc1coc(NC(=O)CSc2nc(-c3ccc(Cl)cc3)cc(C(F)(F)F)c2C#N)n1 | 3.77%
43 | CCOC(=O)c1oc2nc(CC(C)C)c3c(c2c1N)CCCC3 | 2.38%
44 | CCOC(=O)Cn1c(-c2ccccc2)ccc(C#N)c1=O | -5.69%
45 | O=[N+]([O-])c1cc(CN(CCO)CCO)ccc1O | 1.38%
46 | COc1ccc(NC(=O)CCS(=O)(=O)c2ccc3c(c2)CCCN3C(C)=O)cc1Cl | -0.45%
47 | Cc1ccc(C)c(S(=O)(=O)NCCOC(=O)Nc2sc(=S)n(C)c2C)c1 | 6.71%
48 | CC(C)(CNc1ccc([N+](=O)[O-])cc1Cl)CNS(C)(=O)=O | -2.7%

Row | Compound | inhibition
49 | Cc1ccc(CCNC(=O)CCS(=O)(=O)c2ccc(Br)cc2)cc1 | -0.29%
50 | CCC1NC(=S)N(C2CCCCC2)C1=O (stereo not given) | -5.8%
51 | Cc1ccc(S(=O)(=O)N(C)C/N=C(\N)N[N+](=O)[O-])cc1 | -3.35%
52 | CC(=O)Nc1ccc2cc3ccc(NC(C)=O)cc3nc2c1 | 29.2% (active)
53 | O=C(C(=S)N1CCOCC1)c1c[nH]c2ccccc12 | -1.14%
54 | Cc1sc2nc(C3CC3)nc(SCC(=O)N3CC(=O)Nc4ccccc43)c2c1C | 2.43%
55 | O=C(N1CCN(Cc2ccc3c(c2)OCO3)CC1)C12CC3CC(CC(C3)C1)C2 | 3.26%
56 | COc1cc(CNCc2c[nH]c3ccccc23)cc(OC)c1 | 0.77%
57 | Cc1cccc(NC(=O)C2CCCN(S(=O)(=O)c3cccc4cccnc34)C2)c1 (stereo not given) | 1.23%
58 | O=C(NCc1ccc(F)cc1)c1ccc(CS(=O)(=O)Cc2ccc(F)cc2)o1 | 0.32%
59 | Cn1cccc1/C=C1\C(=O)NC(=O)N(Cc2ccccc2)C1=O | 13.2% (active)
60 | Nc1ccc(Cc2ccc(N)c(C(=O)O)c2)cc1C(=O)O | 7.1%
61 | CC1=C(C#N)c2nc(N)c(C#N)c(C)c2/C1=C\c1ccc(OCC(=O)O)c(Cl)c1 | 4.55%
62 | COc1ccc(CSc2nnc(NC(C)=O)s2)cc1[N+](=O)[O-] | -1.4%
63 | CC1(C)CC(=O)C2=C(C1)N(CCN1CCOCC1)C1=C(C(=O)CC(C)(C)C1)C2c1ccc(Cl)c([N+](=O)[O-])c1 | 4.94%
64 | COc1ccc(/C=C(\C)c2nc(C)c(-c3ccccc3)c(=O)[nH]2)cc1 | 4.53%
65 | CSc1ccccc1C(=O)C1CCCN(Cc2ccn[nH]2)C1 (stereo not given) | 10.5%
66 | Cc1occc1C(=O)N/N=C/c1ccccc1[N+](=O)[O-] | -3.47%
67 | C/C=C(\C)C(=O)Nc1cccc(C2=NOC3(C2)C[C@H](C(N)=O)N(C(=O)C(c2ccccc2)c2ccccc2)C3)c1 (stereo not given in full) | 4.35%
68 | CCCC1=C(C(=O)OCC)C(c2ccco2)C(C#N)=C(N)O1 (stereo not given) | 0.05%
69 | CC1CN(C(=O)c2ccncc2)CC(C)O1 (stereo not given) | 2.56%
70 | Cc1nnc(SCc2nc3sc(C(=O)O)c(C)c3c(=O)[nH]2)s1 | 6.77%
71 | Cc1noc(NS(=O)(=O)c2ccc(N/C=C\C(=O)c3ccncc3)cc2)c1C | 3.38%
72 | CCCCOC(=O)C1CN(c2ccccc2)N=C1C(C)=O (stereo not given) | 3.69%

Row | Compound | inhibition
73 | CC(C)CCn1c(=O)c2ccccc2n2c(CN3CCCC3)nnc12 | -3.44%
74 | O=C(/C=C/c1ccco1)NC(=S)Nc1cc(-c2nc3ccccc3s2)ccc1Cl | 13% (active)
75 | Cc1ccc(/C=C2/NC(=O)N(Cc3ccccc3)C2=O)o1 | -1.11%
76 | O=C(N/N=C1/CCS(=O)(=O)c2ccc(F)cc21)c1ccccn1 | -0.55%
77 | Cc1ccc(C)c(NC(=S)NNC(=O)c2csc3c2CCCC3)c1 | -4.85%
78 | CCOc1ccc(C(=O)NCC(=O)OCC(=O)Nc2ccc(C)c(S(=O)(=O)N(C)C)c2)cc1 | -3.11%
79 | CC(C)NC(=O)CSc1nnc2sc3ccccc3n12 | 7.28%
80 | CCOc1ccc(N2C(=O)C3C(c4ccccc4)=NN(c4ccccc4)C3C2=O)cc1 (stereo not given) | 4.13%
81 | C(=N/N1CCN(c2ccccc2)CC1)/c1ccncc1 | -0.53%
82 | CCCNC(=O)c1nnsc1Sc1ccc(Cl)cc1 | 1.02%
83 | Cc1cc(C)c(OCCN2C(=O)NC(C)(C)C2=O)c(Cl)c1 | 14.1% (active)
84 | O=C(NCCc1c[nH]c2ccccc12)C(F)(F)F | -4.42%
85 | Cc1cc(C)n(-c2ccc(C(=O)OCC(=O)Nc3ccc(S(=O)(=O)N4CCOCC4)cc3)cc2)n1 | 12.8% (active)
86 | O=C(N/N=C/c1ccc(-c2ccc([N+](=O)[O-])cc2)o1)c1cccnc1 | 7.58%
87 | Cc1cccc(-c2c3c(=O)n(C)c(=O)n(C)c3c3cccnn23)c1 | -0.55%
88 | O=C1N=C(N2CCOCC2)S/C1=C1\C(=O)N(Cc2ccccc2)c2ccccc21 | 0.6%
89 | Cc1cc2nc(-c3ccc(SCc4ccc(C#N)cc4)nc3)[nH]c2cc1C | 0.22%
90 | COc1ccc(C2CC(c3ccccc3)=NN2C(=O)c2cccs2)cc1 (stereo not given) | 0.55%
91 | COC(=O)N/N=C(\C)c1ccc(OC(F)F)cc1OC(F)F | 6.36%
92 | CCCNC(=O)Cn1sc2nc(C)cc(C)c2c1=O | 9.09%
93 | CN(C)S(=O)(=O)c1ccc(=S)[nH]c1 | 1.27%
94 | COc1ccc(NC(=O)/C(Cl)=C(/Cl)S(=O)Cc2ccc(C)cc2)cn1 (stereo not given) | 7.38%
95 | O=C(N/N=C/C1=Cc2ccccc2OC1)c1ccncc1 | -1.23%
